Shown are actives, neighbours in structure and some others; about 14% of the full set was active somewhere.
Pf growth 48h: P. falciparum growth inhibition at 48 hours (one generation); P. falciparum luciferase growth in erythrocytes, 48 h; Potency, µM (top dose mostly 28.7 µM), for the others: at the top dose activity change, negative = inhibition, actives largely listed as inhibitors; 310,000 compounds, 5.9% hits; note: potency is the fitted concentration of half-maximal effect
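Compounds are pin-transferred into medium, infected erythrocytes (2% hematocrit, 0.1% parasitemia final) are added, and plates sit one parasite generation at 37 C in 5% CO2. Detection reagent is then added and luminescence measured.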
HCMV antiviral: human cytomegalovirus inhibition; HFF cells, HCMV-luciferase reporter, 72 h; hits give low values; activity change, negative = inhibition, % at 57.5 µM; 410,000 compounds, 4.5% hits; AID 1259415; in the data active = activity change below about -60%; inconclusive = no clear call, values can overlap the other calls; inactive = above about -39%
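Luciferase read-out from HCMV-luciferase-infected HFFs (MOI 1 PFU/cell) 72 h post infection at 37C; compounds added after 16 h cell attachment; activity normalized between buffer-only basal and Salinomycin (10uM) inhibitor controls.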
Pf growth 96h: P. falciparum growth inhibition at 96 hour, primary screen for plastid delayed-death inhibitors; Potency, µM (doses to about 28.7 µM), for inactives: top-dose activity change, negative = inhibition, most hits filed as inhibitors; P. falciparum luciferase reporter growth, 96 h; 320,000 compounds, 6.9% hits; note: potency is the fitted concentration of half-maximal effect
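Readout is luminescence from an integrated firefly luciferase in P. falciparum. Red cells, 2% hematocrit and 0.05% parasitemia final, were cultured with compound through two parasite generations (96 hours) at 37 C, 5% CO2.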
Sm TGR inh: inhibitors of Schistosoma mansoni thioredoxin glutathione reductase; 360,000 compounds, 3% hits; Q962Y6; AID 485364; purified TGR, DTNB reduction, TNB absorbance 405 nm; Potency, µM (series often up to 114 µM), for the others: at the top dose activity change, negative = inhibition, actives largely listed as inhibitors; note: potency is the fitted concentration of half-maximal effect; nearly all actives have a fitted effect of over 60% in size
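TGR 20 nM + NADPH 100 uM (dispensed conc.), cpd preinc 15 min RT; start with NADPH (500 uM addition) then DTNB (15 mM addition). Kinetic TNB absorbance, 405 nm filter. Four-parameter Hill fit across titration.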
FBPA Giardia inh: inhibitors of Giardia lamblia fructose-1,6-bisphosphate aldolase | A8B2U2 | purified Giardia FBPA | Potency, µM (series often up to 59.6 µM), for the others: at the highest dose activity, negative = inhibition, actives largely listed as inhibitors | 290,000 compounds, 0.71% hits | AID 2451; note: potency is the fitted concentration of half-maximal effect; nearly all actives have a fitted effect of over 55% in size
Target sequence (A8B2U2 whole entry, looked up): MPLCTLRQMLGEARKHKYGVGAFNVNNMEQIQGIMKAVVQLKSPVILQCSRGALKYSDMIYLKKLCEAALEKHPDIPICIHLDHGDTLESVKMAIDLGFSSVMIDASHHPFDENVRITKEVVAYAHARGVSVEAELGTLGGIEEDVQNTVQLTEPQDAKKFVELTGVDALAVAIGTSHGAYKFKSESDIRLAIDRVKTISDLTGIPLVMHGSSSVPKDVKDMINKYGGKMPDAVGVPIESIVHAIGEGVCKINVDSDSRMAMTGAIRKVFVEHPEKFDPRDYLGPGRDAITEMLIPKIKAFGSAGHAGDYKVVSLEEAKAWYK
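40 nM FBPA preincubated 10 min at RT with compound (up to 57.5 uM final), then substrate plus GAPDH/TPI/NAD/arsenate coupling and diaphorase/resazurin added. Fluorescence read after 20 min at RT, 525/598 nm.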
* hit, by the source's call; [ ] = remark or other dose. Unless noted, calls come from the whole dose curve; as a rule, active = well fitted curve in the direction sought with a large enough effect; inconclusive = small, poorly fitted or top-dose-only effect, or another doubt; inactive = no such curve, though single readings can be large; an effect the other way counts as inactive or inconclusive. % is set by controls: 0 for no effect and ±100 for the full control effect.

For Cc1ccc2nc(-c3ccccn3)c(Nc3ccc(F)cc3)n2c1 the results were HCMV antiviral -94* and Sm TGR inh 6%.
Screening CC[C@H](C)Cc1cn([C@@H](CCCCNC(=O)OC(C)(C)C)C(=O)NCCCCCCCCCCC(=O)N2CCN(C(=O)OC(C)(C)C)CC2)nn1 returned Pf growth 48h 2.1µM*, HCMV antiviral 21, Pf growth 96h 1µM* and Sm TGR inh -2%.
For CNc1cnc(-c2cccc(C(=O)N3CCOCC3)c2)cn1 the results were HCMV antiviral -19.
For COc1ccc(O)c(C(=O)c2cnc3c(c2)c(C)nn3C)c1 the results were Pf growth 48h inconclusive, HCMV antiviral -2, Pf growth 96h inconclusive, Sm TGR inh -16% and FBPA Giardia inh 12%.
`COc1ccc(Nc2c3c(nc4nncn24)CCC3)cc1Cl` gave HCMV antiviral -23 and Sm TGR inh -16%.
`COc1ccccc1C(=O)Nc1ccc(Oc2nnc(-c3ccc(C)cc3)c3ccccc23)cc1` gave Pf growth 48h -10%, HCMV antiviral -70*, Pf growth 96h inconclusive, Sm TGR inh -3% and FBPA Giardia inh 10%.
Cc1ccc(NC(=O)COc2cccc3c2OC(C)(C)C3)c(O)c1 was read as Pf growth 48h 10µM*, HCMV antiviral 6, Pf growth 96h inconclusive and Sm TGR inh 1%.
`CC(=O)OCC1OC(C#CCCc2ccccc2)C=CC1OC(C)=O` (centres undefined) gave FBPA Giardia inh 3%[12.9 µM].
For COc1ccc(C(=O)CSc2nnc(-c3cnccn3)n2Cc2ccco2)cc1 the results were HCMV antiviral -5, Sm TGR inh 35µM* and FBPA Giardia inh -12%.
For CC(C)C(=O)N1CCN(c2ccccc2NC(=O)c2ccc([N+](=O)[O-])o2)CC1 the results were Pf growth 48h 0%, HCMV antiviral -73*, Pf growth 96h 18%, Sm TGR inh inconclusive and FBPA Giardia inh 8%.
`CCOC(=O)c1ccc(N2C(=O)c3[nH]nc(-c4ccc(OC)cc4)c3C2c2ccccc2Cl)cc1` (centres undefined) gave HCMV antiviral 11 and Sm TGR inh 17%.
For COc1ccccc1C(=O)NNC(=O)c1ccc(Br)o1 the results were Pf growth 48h 109%, HCMV antiviral 9, Pf growth 96h -2% and Sm TGR inh 1%.
Screening O=C(C[n+]1ccccc1)N/N=C/c1ccc(Br)cc1 returned Pf growth 48h 10µM*, HCMV antiviral -28, Pf growth 96h 2.9µM* and Sm TGR inh -1%.
COc1ccccc1-c1coc2cc(O)cc(O)c2c1=O was read as Pf growth 48h 4%, HCMV antiviral 27, Sm TGR inh 28% and FBPA Giardia inh -7%.
Screening Cc1cccc(C)c1N/C=C/c1onc(C)c1[N+](=O)[O-] returned Pf growth 48h -7%, HCMV antiviral -15, Pf growth 96h 2%, Sm TGR inh 89µM* and FBPA Giardia inh -11%.
Cc1ccccc1-n1nc(CSc2nc3ccccc3[nH]2)c(-c2ccccc2)c1N was read as Pf growth 48h -4%, HCMV antiviral -87*, Pf growth 96h inconclusive, Sm TGR inh -2% and FBPA Giardia inh 0%.
For COc1c(O)ccc(/C=N\NC(=O)c2ccc3c(c2)OCO3)c1[N+](=O)[O-] the results were Pf growth 48h 109%, HCMV antiviral 65, Pf growth 96h inconclusive, Sm TGR inh -9% and FBPA Giardia inh 2%.
For O=C(NN=C(c1ccccc1)c1ccccc1)C(CCl)C1CCCCC1 (centres undefined) the results were Pf growth 48h 15%, HCMV antiviral -4, Pf growth 96h inconclusive and Sm TGR inh -3%.

Screening data from PubChem BioAssay.
